Screening results (PubChem BioAssay)
p53ts 32C tox: kills p53ts cells at the permissive temperature; H1299-p53A138V at 32C, ATP luminescence viability, 24 h; AID 924; 130,000 compounds, 0.93% hits; Potency, µM (highest dose often 46.1 µM), inactives show at the top dose activity change, negative = cytotoxicity, most hits filed as cytotoxic;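 also: 0% = DMSO and -100% = full killing by reference compound; nearly all actives have a fitted effect of over 55% in size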
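Viability by ATPlite luminescence after 24 h compound treatment (up to 46 uM) at the permissive 32C. Cells are H1299 carrying p53 A138V. Scale runs from DMSO basal to 100 uM tamoxifen as full kill; AC50 from Hill fits.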
Luciferase inh: blocks Photinus pyralis firefly luciferase activity; P08659; purified firefly luciferase, luminescence, 8 min; Potency, µM (series often up to 57.1 µM), for the others: at the top dose activity change, negative = inhibition, most hits filed as inhibitors; 72,000 compounds, 2.2% hits; AID 411; also: % is scaled to controls: 0 for no effect and ±100 for the full control effect; nearly all actives have a fitted effect of over 40% in size
Target sequence (P08659 whole entry, looked up): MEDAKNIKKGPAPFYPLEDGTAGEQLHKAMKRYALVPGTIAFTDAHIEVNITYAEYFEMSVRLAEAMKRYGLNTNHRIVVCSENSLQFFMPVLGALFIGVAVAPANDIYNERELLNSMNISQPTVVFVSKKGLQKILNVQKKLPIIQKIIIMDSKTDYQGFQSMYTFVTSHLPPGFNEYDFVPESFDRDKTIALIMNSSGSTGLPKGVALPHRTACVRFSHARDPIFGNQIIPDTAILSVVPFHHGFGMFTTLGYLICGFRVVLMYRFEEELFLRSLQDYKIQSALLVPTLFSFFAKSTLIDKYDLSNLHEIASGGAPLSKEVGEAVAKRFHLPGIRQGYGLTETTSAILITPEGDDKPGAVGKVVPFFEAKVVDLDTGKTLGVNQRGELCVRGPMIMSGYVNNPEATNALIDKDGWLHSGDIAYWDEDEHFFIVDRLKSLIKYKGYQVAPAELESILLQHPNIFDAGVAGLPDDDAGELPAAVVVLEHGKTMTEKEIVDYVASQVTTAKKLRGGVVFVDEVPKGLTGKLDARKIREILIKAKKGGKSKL
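Titration-based qHTS; buffer 50 mM imidazole pH 7.2, 50 mM KCl, 7 mM MgCl2, 10 uM ATP, 0.01% Tween 20, 0.05% BSA; luciferase/luciferin detector mix added after compound; 8 min, ambient; luminescence.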
Peg3 imprint: genomic imprint erasure induction; 110,000 compounds, 0.02% hits; AID 1948; mouse ES Peg3-LacZ reporter, beta-gal luminescence, 40 h; Potency, µM (top dose mostly 60.7 µM), for the others: top-dose activity change, positive = activation, usual class: activators
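Gelatin-coated wells received 300 freshly trypsinized female ES cells with a Peg3LacZ-Neo reporter on the maternal allele, then incubated 40 hours at 37C. BetaGlo was added for 5 minutes at room temperature before a single luminescence read.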
p53ts 39C kill: kills p53ts cells at the nonpermissive temperature; H1299-p53A138V viability at 39C, ATP luminescence, 24 h; Potency, µM (series often up to 46.1 µM), for the others: at the top dose activity change, negative = cell killing, usual class: cytotoxic; 130,000 compounds, 1.5% hits; AID 902; also: % is scaled to controls: 0 for no effect and ±100 for the full control effect; nearly all actives have a fitted effect of over 55% in size
Tau filament bind: binders of human tau filaments | P10636 | Potency, µM (top dose mostly 57.1 µM), for inactives: at the highest dose activity change, negative = inhibition | recombinant tau filaments, thioflavin S fluorescence, 15 h; filaments grown with octadecylsulfate alongside compound | 71,000 compounds, 2% hits | AID 596;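 also: % is scaled to controls: 0 for no effect and ±100 for the full control effect; actives lower thioflavin S fluorescence by blocking filaments or displacing dye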
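Quantitative HTS: thioflavine S signal from ODS-induced tau filaments, excited at 450 nm, emission 510 nm. Conditions: 1 uM tau, 30 uM ODS, 15 h at 37 C, pH 7.4.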
Numbers without * were called inactive; i = inactive; ? = inconclusive; . = no result given; [ ] = dose if it differs, or a comment. Only some compounds are listed: those with a hit (about 3.4% of all), similar ones and a draw of the others. Calls follow the shape of the dose curve; as a rule, active = well fitted curve in the direction sought with a large enough effect; inconclusive = small, poorly fitted or top-dose-only effect, or another doubt; inactive = no such curve, though single readings can be large; an effect the other way counts as inactive or inconclusive. Potency is read from the fitted curve at half-maximal effect.

SMILES | p53ts 32C tox | Luciferase inh | Peg3 imprint | p53ts 39C kill | Tau filament bind
CC(C(=O)NCc1cccc(Br)c1)n1ncn2cccc2c1=O (configuration not stated) | ? | . | -22%[10.9 µM] | 13µM* | .
Cc1cccc(OCc2cc(=O)n3c4c(sc3n2)CCCC4)c1C | 6% | . | -5%[10.9 µM] | 1% | .
COc1cc(C(=O)Nc2cc3c(cc2C)n(C)c(=O)c(=O)n3C)cc(OC)c1OC | 1% | . | -2%[10.9 µM] | 25% | .
CCNC(=O)c1ccc2c(c1)nc1n2CCCCC1 | ? | . | -16%[10.9 µM] | ? | .
N#Cc1c(/N=C/N2CCOCC2)sc2c1CCCCC2 | -26% | 13µM* | -42% | -14% | 2%
CO[C@@H]1/C=C\O[C@]2(C)Oc3c(C)c(O)c4c(O)c(c(CN5CCN(C)CC5)c(O)c4c3C2=O)NC(=O)/C(C)=C\C=C[C@@H](C)[C@@H](O)[C@H](C)[C@@H](O)C(C)[C@H](OC(C)=O)[C@@H]1C (some centres not stated) | . | . | -2%[10.9 µM] | . | .
O=C1c2oc3ccc(Cl)cc3c(=O)c2C(c2cccnc2)N1Cc1ccco1 (configuration not stated) | ? | 13µM* | -30% | ? | 42%
O=C(OCC(=O)c1ccco1)c1ccc2ncsc2c1 | 9% | -12% | 17% | 2% | 1%
COc1cccc2c(=O)n(CC(=O)NC3CCCC3)ccc12 | -7% | 6% | -13% | 16% | -5%
CCOC(=O)Nc1ccc2c(c1)N(C(=O)OC)c1ccccc1CC2 | 23% | 0% | -17% | 2% | -15%
CCN(CC)c1nn2c(=O)c(C(=O)NCc3ccc(N(C)C)cc3)cnc2s1 | 1% | . | -10%[10.9 µM] | -1% | .
COc1ccccc1Nc1nc2ccccc2n1C | ? | 16µM* | -82% | 18% | 5%
COC(=O)CSc1nc2c(c(-c3ccco3)c1C#N)CCCC2 | 3% | 1% | -24% | -4% | 16µM*
CCOC(=O)c1c(C)[nH]c(C(=O)COC(=O)C2CC2C)c1C (configuration not stated) | -2% | 10µM* | -7% | -1% | 1%
Cc1cc(OC(C)C(=O)N2CCC(c3nc4ccccc4o3)CC2)ccc1Cl (configuration not stated) | 0% | . | -10%[10.9 µM] | -3% | .
Nc1ccc(-c2nc3ccccc3[nH]2)cc1 | 10µM* | 16µM* | -86% | ? | -23%
Cc1ccc(C)c(S(=O)(=O)c2nnn3c2nc(NC2CCCCC2)c2sccc23)c1 | 10% | . | -17%[10.9 µM] | 8% | .
CCCCCCn1c(CN2CCC(C)CC2)nc2c1c(=O)n(C)c(=O)n2C | -17% | 2% | -15% | 8% | 14%
CCOC(=O)[C@@H](O)Cc1cnc2ccccc2n1 | -2%[9.22 µM] | -1%[11.4 µM] | -8%[10.9 µM] | -3%[9.22 µM] | 5µM*
O=C(COc1ccc(Cl)cc1Cl)NC(=O)N1CCCCC1 | 13µM* | -24% | -5% | ? | 9%
CC1CCCCN1c1nc(-c2ccncc2)nc2ccccc12 (configuration not stated) | 11% | 1% | -17% | 15% | 20%
CCN(CC)S(=O)(=O)c1ccc2c(c1)N(CC(=O)NCCc1ccc(OC)c(OC)c1)C(=O)CO2 | 30% | . | -3%[10.9 µM] | -1% | .
CCN(CC)CCOCCOC(=O)C1(c2ccccc2)CCCC1 | -12% | -3% | -16% | -7% | ?
Cc1ccc(C(=O)Nc2ccc(F)cc2)cc1S(=O)(=O)N1CCOCC1 | -12% | . | -18%[10.9 µM] | -16% | .
CCCOC(=O)c1cccc(Nc2nc(CCC)cc(=O)[nH]2)c1 | 39% | . | -17%[10.9 µM] | -19% | .
SMILES | p53ts 32C tox | Luciferase inh | Peg3 imprint | p53ts 39C kill | Tau filament bind
CCCCN1C(=O)c2[nH]nc(-c3ccccc3O)c2C1c1ccc(C(C)(C)C)cc1 (configuration not stated) | ? | . | 25%[10.9 µM] | 13µM* | .
CCS(=O)(=O)Nc1cc(-c2cn3ccc(C)cc3n2)ccc1C | ? | . | -11%[10.9 µM] | 13µM* | .
Cc1ccc(C)o1 | -14%[1.84 µM] | . | -1% | 5% | 1%
O=c1c(-c2cc(F)cc(F)c2)nc2cncnc2n1Cc1ccccc1 | -20% | 0%[11.4 µM] | -18% | -20% | 32µM*
OC(COc1ccc(Cl)c2ccccc12)CN1CCN(c2ccccn2)CC1 (configuration not stated) | ? | -36% | 7% | 16µM* | 38%
CCOC(=O)C1CCCN(C(=O)c2cnn3c(C(F)F)cc(-c4ccc(C)cc4)nc23)C1 (configuration not stated) | -3% | -1% | -9% | 8% | ?
CCSc1ccc2c(c1)N(CCCN1CCN(C)CC1)c1ccccc1S2 | 7%[20.6 µM] | -6%[25.5 µM] | -13%[16.8 µM] | -1%[20.6 µM] | 4µM*
O=S1(=O)N=C(Nc2nc3c(s2)CCCC3)c2ccccc21 | 5µM* | 2.5µM* | -83% | 4µM* | 19%
Nc1nc(Cl)nc2c1ncn2[C@@H]1O[C@@H](CO)[C@@H](O)[C@H]1O | 16µM* | 0% | . | 13µM* | 6%
CC(=O)Oc1cc2c(c(C)c1OC(C)=O)CC=C1[C@]3(C)CC[C@]4(C)CC[C@@](C)(C(=O)O)CC4[C@]3(C)CC[C@]12C (some centres not stated) | 69% | . | -46% | 89% | .
Cc1ccc(-c2cc(C(=O)N3CCCC3)no2)cc1 | 7.9µM* | 4µM* | -80% | 7.9µM* | 21%
COCCCN1C(=O)c2[nH]nc(-c3ccccc3O)c2C1c1ccc(OCc2ccccc2)cc1 (configuration not stated) | 25% | . | -8%[10.9 µM] | 13µM* | .
COc1ccc(CC(=O)Nc2cccc(-c3nnc(-c4cccc(C)c4)o3)c2)cc1OC | 13µM* | ? | -47% | ? | i
Cc1ccn2c(Nc3ccccc3)c(-c3c[nH]c4ccccc34)nc2c1 | -22% | . | -8%[10.9 µM] | 16µM* | .
CCOc1ccc(Nc2oc(-c3ccc(COc4ccccc4C)o3)nc2C#N)cc1 | ? | . | -11%[10.9 µM] | -13% | .
Cc1cccc(NC(=O)CSc2nc3ccc(NC(=O)COc4ccccc4F)cc3s2)c1 | ? | . | -14%[10.9 µM] | 10µM* | .
CC(=O)N1CCN(c2ccc(Nc3nc(C)nc4c3oc3ccccc34)cc2)CC1 | -17% | -3% | -17% | 14% | 20µM*
C[C@@H](c1ccccc1)N1C(=O)[C@H]2[C@@H]3[C@H](O)[C@H](O)CC(=O)[C@H]3CC[C@H]2C1=O | 10%[9.22 µM] | 0%[11.4 µM] | . | 7%[9.22 µM] | .
c1nnc(NC2=NCCCCC2)s1 | -4% | -39% | -14% | -8% | 13%
O=C(Nc1cccc(Cl)c1)c1cc(-c2ccccc2)on1 | -30% | . | 3%[10.9 µM] | -5% | .
O=C(COc1ccc(Cl)cc1Cl)NCc1ccncc1 | -4% | -7% | -14% | 0% | -1%[11.4 µM]
COCCN1CCn2c(nc3cc(NC(=O)c4ccc(OC)cc4)ccc32)C1 | -21% | -27% | -4% | -17% | 25µM*
O=c1[nH]c2[nH]c(=S)[nH]c(=S)c2[nH]1 | 1%[9.22 µM] | -7%[11.4 µM] | -10%[10.9 µM] | 8%[9.22 µM] | -11%[11.4 µM]
COc1ccc(NC(=O)c2nc(S(=O)(=O)Cc3ccc(C)cc3)ncc2Cl)cc1 | ? | . | -30%[10.9 µM] | 6.3µM* | .
COc1ccc(NC(=O)CN2CC(c3ccccc3)CC2=O)cc1OC (configuration not stated) | -4% | -7% | -10% | -3% | -3%
CCOC(=O)N1CCc2c(sc3c2c(=O)n(CCc2ccccc2)c(=O)n3CC(=O)Nc2ccccc2C)C1 | 3% | . | -8%[10.9 µM] | 5% | .
O=C(Nc1ccc2c(c1)OCO2)C1COc2ccccc2O1 (configuration not stated) | -6% | -21% | -34% | -19% | 13µM*
